Bioassay records deposited in PubChem BioAssay by National Center for Advancing Translational Sciences (NCATS).
SMN2 splice enh = enhancers of SMN2 splice variant expression; AID 1458; actives 2.8% (n = 210,000); Potency, µM (highest dose often 46.1 µM), most hits filed as activators; HEK293 SMN2-luciferase splicing reporter, luminescence, 30-36 h; further: nearly all actives have a fitted effect of over 55% in size
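qHTS luciferase splicing reporter: luminescence rises when SMN2 exon 7 is included in transfected HEK293 cells. Compound exposure lasted 30-36 h at 37C, with 4.5 mM final sodium butyrate as control, followed by a ONE-Glo read.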
FLuc modulator = inhibits or activates purified firefly luciferase, miR-21 counter-screen; Potency, µM (doses to about 57.5 µM), actives largely listed as inhibitors; actives 6.9% (n = 360,000); purified FLuc, Km substrates, luminescence inhibition; further: nearly all actives have a fitted effect of over 55% in size
Target sequence (P08659 whole entry, looked up): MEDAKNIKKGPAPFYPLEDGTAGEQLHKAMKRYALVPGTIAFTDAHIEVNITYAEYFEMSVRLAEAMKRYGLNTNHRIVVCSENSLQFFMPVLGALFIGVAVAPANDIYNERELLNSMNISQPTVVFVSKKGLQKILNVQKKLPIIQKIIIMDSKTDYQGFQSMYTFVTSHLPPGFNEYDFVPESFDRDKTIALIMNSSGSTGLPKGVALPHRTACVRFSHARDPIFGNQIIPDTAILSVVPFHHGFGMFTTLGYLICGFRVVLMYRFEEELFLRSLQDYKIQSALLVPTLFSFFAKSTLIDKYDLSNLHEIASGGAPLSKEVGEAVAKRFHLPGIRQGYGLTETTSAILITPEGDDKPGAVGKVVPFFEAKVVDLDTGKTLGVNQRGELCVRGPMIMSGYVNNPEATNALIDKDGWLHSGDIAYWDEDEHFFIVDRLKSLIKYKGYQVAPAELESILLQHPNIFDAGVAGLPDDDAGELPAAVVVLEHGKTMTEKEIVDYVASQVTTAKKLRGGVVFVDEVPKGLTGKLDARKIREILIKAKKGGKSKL
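Biochemical qHTS of compounds, final roughly 60 µM downward over six points, against 10 nM purified firefly luciferase using Km concentrations of substrates (10 uM D-luciferin, 10 uM ATP) in Tris acetate pH 7.5 buffer; luminescence output.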
Rab9 promoter act = Rab9 promoter activation; Potency, µM (doses to about 9.22 µM), usual class: activators; actives 2.8% (n = 320,000); AID 485297; Huh7 Rab9 promoter-luciferase reporter, luminescence, 24 h; further: nearly all actives have a fitted effect of over 60% in size
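Luminescence from Amplite-detected luciferase (10 minutes, ambient) reports Rab9 promoter activation. Before that, stable Rab9-luciferase Huh7 cells (1500/well, reduced-serum OP-MEM I plus 10% FBS) were exposed to compound for 24 hours at 37C.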
NPC1 prom act = activates the NPC1 promoter | Huh7 NPC1 promoter luciferase reporter, 24 h | Potency, µM (doses to about 9.22 µM), actives largely listed as activators | AID 485313 | actives 2.4% (n = 320,000); further: nearly all actives have a fitted effect of over 60% in size
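Compounds in DMSO were transferred onto Huh7 NPC1-luciferase reporter cells pre-incubated 2 h; after 24 h at 37 °C, Amplite reagent was dispensed and luminescence recorded 10 min later.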
uPA surface inh = blocks generation of uPA at the cell surface | cell surface uPA generation assay, qHTS | Potency, µM (series often up to 38.3 µM), actives largely listed as inhibitors | actives 0.31% (n = 330,000) | AID 540303; active means well fitted inhibition curve with a large enough effect; inconclusive means small, poorly fitted or top-dose-only effect; inactive means no such curve, though single readings can be large or run the other way; tested in mouse RAW 264.7 cells; further: nearly all actives have a fitted effect of over 55% in size
ELG1 genotoxic = genotoxicity induction in ELG1-luciferase HEK293T cells. Potency, µM (series often up to 46 µM), hits mostly activators. AID 504466. actives 1.3% (n = 330,000). HEK293T ELG1-luciferase reporter, luminescence, 16 h; further: nearly all actives have a fitted effect of over 60% in size
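Genotoxic stress is detected as increased luminescence from luciferase-tagged ELG1 in HEK293T cells, measured with ONE-Glo after a 16 hr treatment at 37 °C.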
Large screens that a line does not name were inactive. In the library only some 7.3% were active in any assay of this set; here they are far more common. Unless noted, the call rests on the fitted dose curve; in most records, active means well fitted curve in the direction sought with a large enough effect; inconclusive means small, poorly fitted or top-dose-only effect, or another doubt; inactive means no such curve, though single readings can be large; an effect the other way counts as inactive or inconclusive.

COc1ccc(CC(=O)Nc2cccc(-c3nnc(-c4cccc(C)c4)o3)c2)cc1OC	FLuc modulator inconclusive
O=C(Nc1cccc(-c2cn3ccccc3n2)c1)c1cccs1	FLuc modulator 3.4µM, ELG1 genotoxic inconclusive (no result: SMN2 splice enh)
CN(Cc1ccc(Cl)cc1Cl)C(=O)CNC(=O)c1ccco1	none (no result: SMN2 splice enh)
CCOC(=O)c1sc(N)c(C(=O)OC)c1C	FLuc modulator 15µM (no result: SMN2 splice enh)
COc1ccc(NC(=O)NCc2c(-n3cccc3)sc3c2CCCC3)c(OC)c1	none (no result: SMN2 splice enh, Rab9 promoter act, NPC1 prom act, uPA surface inh, ELG1 genotoxic)
CN(CC(=O)NCCc1ccc(S(N)(=O)=O)cc1)S(=O)(=O)c1cccc2nsnc12	none (no result: SMN2 splice enh)
O=C(c1cc(COc2cccc3cnccc23)on1)N1CCCC(CCCO)C1 (stereo not given)	none (no result: SMN2 splice enh)
Cc1cc(C(=O)Nc2ccc3[nH]ccc3c2)no1	FLuc modulator 11µM, Rab9 promoter act 2.8µM, NPC1 prom act 2.2µM, ELG1 genotoxic inconclusive (no result: SMN2 splice enh)
Cc1cc(C(=O)N/N=C/c2cccnc2)c(C)o1	FLuc modulator inconclusive
CN(C)S(=O)(=O)c1cccc(-c2cn3cccnc3n2)c1	none
O=C(CSc1ccccn1)N1CCc2ccccc21	SMN2 splice enh 11.2µM, FLuc modulator 10.7µM, Rab9 promoter act 1.12µM, NPC1 prom act 2.51µM, ELG1 genotoxic inconclusive
CCNC(=S)Nc1ccc(NC(=O)c2ccccc2O)cc1	FLuc modulator 12µM (no result: SMN2 splice enh)
COc1ccccc1CCNC(=O)Cc1c(C)c2cc3c(C(C)(C)C)coc3c(C)c2oc1=O	none (no result: Rab9 promoter act, NPC1 prom act, uPA surface inh, ELG1 genotoxic)
Cc1occc1C(=O)N/N=C/c1ccc(-c2ccccc2)cc1	FLuc modulator 0.67µM, Rab9 promoter act 0.4µM, NPC1 prom act 0.32µM, ELG1 genotoxic 0.16µM (no result: SMN2 splice enh)
COc1cc(NC(=O)C2Cc3ccccc3CN2S(C)(=O)=O)cc(OC)c1 (stereo not given)	none (no result: SMN2 splice enh)
CCC(=O)Nc1ccc(NC(=O)c2ccccc2)nc1	SMN2 splice enh 4µM, FLuc modulator 6µM, Rab9 promoter act 0.45µM, NPC1 prom act 1.3µM, uPA surface inh inconclusive, ELG1 genotoxic inconclusive
Nc1ccccc1SCC(=O)Nc1ccc2c(c1)OCCO2	FLuc modulator 19µM, Rab9 promoter act 3.16µM, NPC1 prom act 2.24µM, ELG1 genotoxic inconclusive (no result: SMN2 splice enh)
O=C(NNC(=S)Nc1ccccc1)c1cc(-c2cccnc2)nc2ccccc12	FLuc modulator 13.5µM
Cc1cccc(SCC(=O)Nc2ccc3c(c2)OCCO3)c1	FLuc modulator inconclusive, Rab9 promoter act 3.98µM, NPC1 prom act 2µM (no result: SMN2 splice enh)
O=C(NC(Cc1c[nH]c2ccccc12)C(=O)O)c1ccccc1 (stereo not given)	SMN2 splice enh inconclusive
Cc1ccc(CNC(=O)C2CCN(c3nc4ccc(C)cc4[nH]3)CC2)cc1	none (no result: SMN2 splice enh, Rab9 promoter act, NPC1 prom act, uPA surface inh, ELG1 genotoxic)
O=C(Nc1ccc2c(c1)OCCO2)c1ccc(Cl)cc1	FLuc modulator 1.51µM, Rab9 promoter act 0.447µM, NPC1 prom act 0.708µM, uPA surface inh inconclusive, ELG1 genotoxic inconclusive (no result: SMN2 splice enh)
CCOc1cccc(/C=C/c2ccc3cccc(O)c3n2)c1O	FLuc modulator 5.4µM, Rab9 promoter act inconclusive, NPC1 prom act inconclusive, ELG1 genotoxic 23µM (no result: SMN2 splice enh)
Nc1c(-c2ccc(Cl)cc2)cnc2c(-c3ccccc3)cnn12	FLuc modulator 0.477µM, Rab9 promoter act 1.26µM, NPC1 prom act 0.316µM, ELG1 genotoxic 1.64µM (no result: SMN2 splice enh)
N#Cc1c(C#N)c(-c2ccccc2)n(-c2ccc(C(=O)O)cc2)c1N	none
O=C(Nc1ccc(Br)cn1)c1ccc2ccccc2c1	FLuc modulator 1.9µM, Rab9 promoter act 1.12µM, NPC1 prom act 1.58µM, uPA surface inh inconclusive, ELG1 genotoxic inconclusive (no result: SMN2 splice enh)
CCN(CC)S(=O)(=O)c1cccc(-c2cn3cc(C)ccc3n2)c1	FLuc modulator 4.78µM, ELG1 genotoxic inconclusive
Cc1cccc(NC(=O)c2c(C)nn(-c3ccccc3)c2Cl)c1	FLuc modulator 13µM, Rab9 promoter act inconclusive, NPC1 prom act inconclusive
O=C(O)c1ccc(/C=C2\SC(=S)N(Nc3ccccc3)C2=O)cc1	FLuc modulator inconclusive (no result: SMN2 splice enh)
CCc1cccc(NS(=O)(=O)c2cc(-c3cnc(C)o3)ccc2OC)c1	none (no result: SMN2 splice enh, Rab9 promoter act, NPC1 prom act, uPA surface inh, ELG1 genotoxic)
CCCC(=O)N1CCN(c2nc3ccc(Br)cc3s2)CC1	FLuc modulator 21µM, Rab9 promoter act inconclusive (no result: SMN2 splice enh)
O=C(c1cc(COc2ccccc2)on1)N1CCCC(OCc2cccnc2)C1 (stereo not given)	none (no result: SMN2 splice enh)
COCCn1c(C)cc(C(=O)COC(=O)c2ccc(S(=O)(=O)N(C)C)cc2)c1C	none (no result: SMN2 splice enh, FLuc modulator, Rab9 promoter act, NPC1 prom act)
